PubChem BioAssay (EPA / NIEHS)
Calls of active or inactive are those of the source. How the source made its calls: active means hit-call score of the fitted dose curve at least 0.9, where 1 is the maximum; inactive means score below 0.9.

The compounds below were run against Estrogen receptor (Homo sapiens) (UniProt P03372) (assay: CCTE_Deisenroth_AIME_384WELL_LUC_Shift: CCTE's 384-well Estrogen Receptor Transactivation Assay with AIME metabolic competence data shift (ERTA luciferase; difference in metabolism positive and negative), Deisenroth Lab (AID 2284041);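 further: shift is response with S9 minus without S9 so positive means metabolism raised ER signal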).
Estrogen receptor (Homo sapiens), sequence (P03372 whole entry, looked up): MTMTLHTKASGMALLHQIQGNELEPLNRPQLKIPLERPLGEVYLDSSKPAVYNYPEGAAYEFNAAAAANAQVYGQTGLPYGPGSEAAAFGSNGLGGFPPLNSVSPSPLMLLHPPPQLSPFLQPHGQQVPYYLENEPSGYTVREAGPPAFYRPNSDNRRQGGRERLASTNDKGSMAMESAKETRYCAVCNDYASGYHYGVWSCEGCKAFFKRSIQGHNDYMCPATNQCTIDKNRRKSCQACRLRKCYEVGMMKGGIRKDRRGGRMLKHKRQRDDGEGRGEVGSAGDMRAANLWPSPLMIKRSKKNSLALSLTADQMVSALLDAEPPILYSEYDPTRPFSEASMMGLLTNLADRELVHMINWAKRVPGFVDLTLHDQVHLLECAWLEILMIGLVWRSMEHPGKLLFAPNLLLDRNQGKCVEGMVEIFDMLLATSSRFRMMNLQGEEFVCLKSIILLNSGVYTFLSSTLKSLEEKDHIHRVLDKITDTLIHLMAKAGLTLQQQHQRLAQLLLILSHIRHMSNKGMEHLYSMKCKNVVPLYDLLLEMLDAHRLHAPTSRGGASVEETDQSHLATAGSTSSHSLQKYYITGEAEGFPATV
Description: CCTE_Deisenroth_AIME_384WELL (AIME metabolism assay) is a cell-based, single-readout assay that uses VM7Luc4E2, a human mammary gland/breast cell line, with measurements taken at 24 hour after chemical dosing in a 384-well plate.CCTE_Deisenroth_AIME_384WELL_LUC_Shift is one of two analysis components calculated from the CCTE_Deisenroth_AIME_384WELL assay. […] AIME is optimized to impart phase I hepatic metabolism using phenobarbital/beta-naphthoflavone induced hepatic S9 from male Sprague Dawley rats. Parent chemicals are incubated for 2 hours in the AIME assay prior to transfer to the VM7Luc ERTA assay plate. […] The metabolic curve shift response is defined as the pairwise difference between the positive (AEID 2488) and negative (AEID 2490) normalized response values at each concentration for a given chemical across replicate experiments. The pairwise differences form the basis for a concentration-response curve. Standard curve fit analysis identfiied chemicals where the calculated shift was greater than the shift-derived baseline cutoff. A positive hit designation in this endpoint indicates a significant shift trend in the positive direction for bioactivation.
The AIME procedure consists of a preparative "pre-stamping" step using a barium chloride/poly-L-lysine (PLL) solution followed by "stamping" the lid in alginate-hepatic S9 (metabolism positive) or alginate-water (metabolism negative) to form microspheres. Once stamping is completed, the AIME lids are placed in duplicate microplates (metabolism positive or negative) containing chemical solutions and incubated for two hours to facilitate metabolic reactions. The conditioned medium, containing parent chemical or metabolites, is then transferred to the cell-based VM7Luc Estrogen Receptor Transactivation Assay (ERTA) for 24 hours. A typical experimental design tests a 10-point concentration series (0.002 - 200 uM) for 8 compounds (96-well format)1 or 32 compounds (384-well format)2 in single technical replicate. AIME assay controls include trans-stilbene (bioactivated control) and ethylparaben (bioinactivated control). ERTA assay plate controls include 17-beta estradiol (positive control) and DMSO (solvent control). Experiments typically comprise a minimum of four experimental replicates (n=4).
`COC(=O)NS(=O)(=O)c1ccc(N)cc1` was tested, and the outcome was “inactive”.
In the case of `CCOP(=O)(OCC)Oc1nc(Cl)c(Cl)cc1Cl`, the outcome is reported as “inactive”.
For `O=c1n(Cl)c(=O)n(Cl)c(=O)n1Cl`, the outcome was “inactive”.
`COP(=S)(OC)Oc1ccc([N+](=O)[O-])c(C)c1` was tested, and the outcome was “inactive”.
For `Clc1cccc(C(Cl)(Cl)Cl)n1`, the outcome was “inactive”.
In the case of `O=C(Nc1ccccc1-c1ccc(Cl)cc1)c1cccnc1Cl`, the outcome is reported as “inactive”.
In the case of `CC1(C)C(C=C(Cl)Cl)C1C(=O)OC(C#N)c1cccc(Oc2ccccc2)c1` (centres undefined), the outcome is reported as “inactive”.
In the case of `COP(=S)(OC)SCn1nnc2ccccc2c1=O`, the outcome is reported as “inactive”.
In the case of `CCCC(=NOCC)C1=C(O)CC(CC(C)SCC)CC1=O` (centres undefined), the outcome is reported as “inactive”.
With `CCSC(=O)N1CCCCCC1` the outcome was “inactive”.
With `COc1cc(OC)nc(NC(=O)NS(=O)(=O)c2ncccc2OCC(F)(F)F)n1` the outcome was “inactive”.
With `COCC(C)N(C(=O)CCl)c1c(C)csc1C` (centres undefined) the outcome was “inactive”.
In the case of `CCCCC(O)(Cn1cncn1)c1ccc(Cl)cc1Cl` (centres undefined), the outcome is reported as “inactive”.
`CS(=O)(=O)c1cc(C(F)(F)F)ccc1C(=O)c1cnoc1C1CC1` was tested, and the outcome was “inactive”.
With `COCc1cnc(C2=NC(C)(C(C)C)C(=O)N2)c(C(=O)O)c1` (centres undefined) the outcome was “inactive”.
In the case of `C=C(C)CN(CC)c1c([N+](=O)[O-])cc(C(F)(F)F)cc1[N+](=O)[O-]`, the outcome is reported as “inactive”.
For `CCOc1nc(C(Cl)(Cl)Cl)ns1`, the outcome was “inactive”.
In the case of `CCOC(=O)C(C)OC(=O)c1cc(Oc2ccc(C(F)(F)F)cc2Cl)ccc1[N+](=O)[O-]` (centres undefined), the outcome is reported as “inactive”.
`Cc1ccc(N=CN(C)C=Nc2ccc(C)cc2C)c(C)c1` was tested, and the outcome was “inactive”.
In the case of `CCC(C)n1c(=O)[nH]c(C)c(Br)c1=O` (centres undefined), the outcome is reported as “inactive”.
For `CC(C)Oc1cccc(NC(=O)c2ccccc2C(F)(F)F)c1`, the outcome was “inactive”.
`CN=C=S` was tested, and the outcome was “inactive”.
In the case of `CC(C)N1C(=O)c2ccccc2NS1(=O)=O`, the outcome is reported as “inactive”.
`CC1(C)CON(Cc2ccccc2Cl)C1=O` was tested, and the AC50 was 37.7 µM (active).
`CCOc1nc(F)cc2nc(S(=O)(=O)Nc3c(Cl)cccc3Cl)nn12` was tested, and the outcome was “inactive”.
`CC(C)Nc1nc(Cl)nc(NC(C)C)n1` was tested, and the outcome was “inactive”.
`COc1ccc(-c2ccccc2)cc1NNC(=O)OC(C)C` was tested, and the outcome was “inactive”.
In the case of `CCCCOCN(C(=O)CCl)c1c(CC)cccc1CC`, the outcome is reported as “inactive”.
For `Nc1cnn(-c2ccccc2)c(=O)c1Cl`, the outcome was “inactive”.
With `N#Cc1c(Cl)cccc1Cl` the outcome was “inactive”.
`COC(=O)N(C(=O)N1CO[C@@]2(C(=O)OC)Cc3cc(Cl)ccc3C2=N1)c1ccc(OC(F)(F)F)cc1` was tested, and the outcome was “inactive”.
`Nc1c(Cl)c(Cl)nc(C(=O)O)c1Cl` was tested, and the AC50 was 5.4 µM (active).
For `Cc1cc(C)nc(Nc2ccccc2)n1`, the outcome was “inactive”.
In the case of `CNC(=O)N(C)c1nnc(C(C)(C)C)s1`, the outcome is reported as “inactive”.
`CCCCC(C#N)(Cn1cncn1)c1ccc(Cl)cc1` (centres undefined) was tested, and the outcome was “inactive”.
With `CO/N=C(/C1=NOCCO1)c1ccccc1Oc1ncnc(Oc2ccccc2Cl)c1F` the outcome was “inactive”.
With `CCOP(=S)(OCC)Oc1nc(Cl)n(C(C)C)n1` the outcome was “inactive”.
For `COC(=O)NC(=S)Nc1ccccc1NC(=S)NC(=O)OC`, the outcome was “inactive”.
`CC(C)N1C(=O)N(c2ccccc2)CSC1=NC(C)(C)C` was tested, and the outcome was “inactive”.
